Holding throughout (experiment): NCI-60 one-dose screen, 48 h (100 = growth as untreated, 0 = no growth, -100 = all killed)
Experiment [1] has as its system NCI-H23 lung. The following applies: 10 µM unless noted.
In experiment [2] the test system is NCI-H322M lung. To be noted: 10 µM unless noted.
Experiment [3] relates to HOP-62 NSCLC. To be noted: 10 µM unless noted.
The subject of experiment [4] is NCI-H460 lung. The following applies: 10 µM unless noted.
Experiment [5] has as its system NCI-H522 lung. To be noted: 10 µM.
The subject of experiment [6] is A549/ATCC NSCLC. The following applies: 10 µM unless noted.
In experiment [7] the test system is 786-0 renal. The following applies: 10 µM unless noted.
In experiment [8] the test system is COLO 205 colon. To be noted: 10 µM unless noted.
For experiment [9], the system named is HOP-92 NSCLC. To be noted: 10 µM unless noted.

Compounds without any hit were thinned out: in the full panel of roughly 83,000, 20% have a hit.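 The endpoint reported here, percent growth, reads 100 for growth as untreated, 0 for no net growth and -100 for all cells dead.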 Values without a mark were called inactive. Calls of active or inactive are those of the source. The calls were made as follows: active = growth percent below 10; inactive = the rest.

`COc1cc(C(=O)N(C(C)C)C2CCCCC2)cc(OC)c1OC`: the growth in experiment [1] is 101%; in experiment [2], 108%; in experiment [3] it was 93.3%; in experiment [4], 107%; in experiment [5], 88.3%; in experiment [6], 97.2%. For the same compound, the growth is 121% in experiment [7] and 105% in experiment [8].
`O=C1NC(=O)C2(CCCC2C(=O)O)N1` (stereo not drawn): the growth in [1] was 98.3%; in experiment [2], 117%; in experiment [3], 111%; in experiment [4], 106%; in experiment [6], 105%; in experiment [7], 94.9%. Also, the growth in [8] was 109%.
On to `NC(=O)c1cccc(-n2ccc3cc(NC(=O)Nc4ccc(Cl)c(Cl)c4)ccc32)n1`, for which the growth was 92.9% in experiment [1]; 96.7% in experiment [2]; 81.1% in [3]; 78% in experiment [9]; 68.2% in experiment [5]; 74.4% in [6]. Besides, the growth in experiment [7] is 66.4%.
With `Cc1ccccc1-n1nnc(C(=O)Nc2ccc(-c3ccccc3)cn2)c1C`, the growth is 38.1% [50 µM] in [1]; 81.3% [50 µM] in experiment [2]; 93.7% [50 µM] in [3]; 61.9% [50 µM] in [4]; 29.8% [50 µM] in [6]; 62.1% [50 µM] in experiment [7]. In experiment [8], the growth was 40.2% [50 µM].
Consider `Nc1ccccc1-c1n[nH]c(=O)[nH]c1=O`, for which the growth in [1] was 96.6%; in [2], 114%; in experiment [3], 112%; in experiment [4], 107%; in experiment [6], 105%; in experiment [7], 109%. Further, the growth in experiment [8] was 137%.
With `Cc1cc(=O)[nH]n1-c1cc(Cl)ccc1N`, the growth in [1] was 107%; in experiment [2], 112%; in experiment [3], 103%; in experiment [4], 113%; in experiment [6], 105%; in experiment [7], 104%. Further, the growth in [8] was 103%.
For `CCOC(=O)C1=C(C)N2C(=NC3=C(CCCC/C3=C\c3cc(OC)c(OC)c(OC)c3)C2c2cc(OC)c(OC)c(OC)c2)S1` (stereo not drawn), the growth in experiment [1] is 61.9%; in [2] it was 96.5%; in [3] it was 50%; in experiment [4], 60%; in [6], 60.3%; in experiment [8], 81.2%.
As for `COc1ccc(C2=NOC(CC(=O)N(CCO)CCO)C2)cc1OC1CCCC1` (stereo not drawn), the growth in experiment [1] is 99.9%; in [2] it was 107%; in experiment [3], 102%; in experiment [9], 94.1%; in [5], 98.3%; in [6], 95.5%. Further, the growth in experiment [7] was 92.7%.
Consider `CNc1ccc(Br)cc1-c1n[nH]c(=O)[nH]c1=O`, for which the growth was 90.8% in experiment [1]; 115% in [2]; 105% in [3]; 101% in experiment [4]; 112% in [6]; 95% in experiment [7]. In addition, in experiment [8], the growth is 131%.
As to `O=c1nc(NO)[nH]c(=O)n1Cc1ccccc1`, the growth was 105% in experiment [1]; 120% in experiment [2]; 110% in [3]; -3.57% (active) in experiment [9]; 111% in experiment [6]; 101% in experiment [7]. In experiment [8], the growth was 128%.
With `COc1cc(-c2nc(Nc3nc4ccccc4[nH]3)nc(N)c2C#N)cc(OC)c1OC`, the growth in [1] is 87.9%; in experiment [2], 83.2%; in experiment [3] it was 65.1%; in experiment [9] it was 50.5%; in experiment [5] it was 20.1%; in experiment [6], 69.6%. The growth in experiment [7] is 67.1%; in experiment [8] it was 32.3%.
As to `CN1CCN(C(=O)OCCOCCOC(=O)N2CCN(C)CC2)CC1`, the growth was 97.6% in experiment [1]; 105% in experiment [2]; 106% in experiment [3]; 107% in experiment [4]; 104% in experiment [6]; 94.5% in [7]. Moreover, the growth in experiment [8] was 102%.
For `O=c1[nH]c(=S)[nH]c(=O)n1Cc1cccc2ccccc12`, the growth is 102% in [1]; 114% in experiment [2]; 106% in [3]; 97.6% in experiment [4]; 99.7% in experiment [6]; 120% in experiment [8].
Consider `O=C1c2c(c3c4cc(Br)ccc4[nH]c3c3ccc4ccccc4c23)C(=O)N1O`, for which the growth in experiment [1] is 95.7%; in experiment [2] it was 96.9%; in [3] it was 79.6%; in experiment [9], 140%; in [5], 63.2%; in experiment [6] it was 95.6%. For the same compound, the growth in experiment [7] is 106%.
Take `COc1ccc(NS(=O)(=O)c2ccc(-c3cnc(C4CC4)o3)cc2)cc1`: the growth is 71.9% in [1]; 91.8% in experiment [2]; 54.8% in [3]; 63% in [9]; 51% in [5]; 54.7% in experiment [6]. Moreover, the growth in experiment [7] is 81.3%.
On to `CCN(c1ccc(C(=O)N2CCN(c3ccccc3)CC2)cc1)S(C)(=O)=O`, for which the growth was 103% in experiment [1]; 102% in experiment [2]; 104% in experiment [3]; 108% in experiment [4]; 105% in experiment [6]; 101% in experiment [7]. The growth in experiment [8] is 113%.
As to `CCC12CCC3c4ccc(O)cc4CCC3C1CC(O)C2O` (stereo not drawn), the growth in [1] was 68%; in experiment [2], 102%; in experiment [3], 83.2%; in experiment [9] it was 72.3%; in experiment [5], 37.4%; in experiment [6] it was 61.7%. The growth in experiment [7] is 92.5%.
On to `CS(=O)(=O)Nc1cccc(C(=O)NCc2ccc(N3CCOCC3)cc2)c1`, for which the growth in experiment [1] is 104%; in experiment [2], 112%; in [3] it was 107%; in experiment [4], 109%; in experiment [6], 119%; in [7], 101%. For the same compound, the growth in [8] is 112%.
`CC1=CN2C(=NC3=C(CCCC/C3=C\c3ccccc3)C2c2ccccc2)S1` (stereo not drawn): the growth was 101% in experiment [1]; 101% in experiment [2]; 103% in experiment [3]; 107% in experiment [4]; 108% in experiment [6]; 105% in experiment [7]. The growth in experiment [8] is 122%.

These data come from PubChem BioAssay (NCI).
